PubChem BioAssay
Where “and” joins values, the source holds several entries; their conditions need not be identical. Equal values may be shown once. Calls of active or inactive are those of the source.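 Rule for the calls: active = compounds whose cell count with miR-34 switched on is under 0.7 times the count with it off; inactive = the rest.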

Test: viability loss with induced miR-34 in A549 – imaging, A549 dox-inducible miR-34, nuclei and caspase counts, primary screen (AID 1347080); note: test concentration not given here
Settings: A549 miR-34 inducible, Hoechst nuclei count, 48 h; stronger effect = lower value; cell number ratio, induced over uninduced

Which fold change does the source give for `CN1CCN(c2c(F)cc3c(=O)c(C(=O)O)cn4c3c2SCC4)CC1` here?
Its fold change is 0.974 (inactive) and 0.992 (inactive) and 0.895 (inactive).

Which fold change does the source give for `COc1cc(C(=O)NCc2ccc(OCCN(C)C)cc2)cc(OC)c1OC` here?
Its fold change is 0.938 (inactive) and 0.925 (inactive) and 0.912 (inactive).

With `Oc1c(Cl)cc(Cl)c(Cl)c1Cc1c(O)c(Cl)cc(Cl)c1Cl` as the compound, how does the fold change read?
Its fold change is 1.05 (inactive) and 0.85 (inactive).

With `CC1CCc2cc(F)cc3c(=O)c(C(=O)O)cn1c23` (centres undefined) as the compound, how does the fold change read?
The fold change was 0.911 (inactive) and 0.884 (inactive) and 0.854 (inactive).

With `CC(C)NCC(O)c1ccc2ccccc2c1` (centres undefined) as the compound, how does the fold change read?
Its fold change is 0.951 (inactive) and 0.938 (inactive) and 0.885 (inactive).

For `O=C1c2ccccc2C(=O)c2c1ccc(O)c2O`, which fold change is on record?
The fold change was 0.918 (inactive).

With `CC(C(=O)O)c1ccc(C(=O)c2cccs2)cc1` (centres undefined) as the compound, how does the fold change read?
Its fold change is 0.842 (inactive) and 0.947 (inactive) and 0.9 (inactive).

For `CC1(C)O[C@@H]2C[C@H]3[C@@H]4CCC5=CC(=O)CC[C@]5(C)[C@@]4(F)[C@@H](O)C[C@]3(C)[C@]2(C(=O)CCl)O1`, which fold change is on record?
The fold change was 0.774 (inactive).

With `CCN1CCN(c2cc3c(cc2F)c(=O)c(C(=O)O)cn3C2CC2)CC1` as the compound, how does the fold change read?
Its fold change is 0.982 (inactive) and 0.836 (inactive) and 0.884 (inactive).

With `CCCCCCCCCCCCCCCCOP(=O)([O-])OCC[N+](C)(C)C` as the compound, how does the fold change read?
Its fold change is 1 (inactive) and 0.955 (inactive).

Which fold change does the source give for `CN1C(C)(C)CCCC1(C)C` here?
The fold change was 0.888 (inactive).

With `CO[C@]12C[C@@H](COC(=O)c3cncc(Br)c3)CN(C)[C@@H]1Cc1cn(C)c3cccc2c13` as the compound, how does the fold change read?
The fold change was 0.861 (inactive) and 0.885 (inactive) and 0.895 (inactive).

Which fold change does the source give for `C[n+]1ccccc1/C=N/O` here?
The fold change was 0.951 (inactive) and 0.91 (inactive).

With `CN(C/C=C/C#CC(C)(C)C)Cc1cccc2ccccc12` as the compound, how does the fold change read?
Its fold change is 0.935 (inactive) and 0.938 (inactive).

With `O=C(Cn1ccnc1[N+](=O)[O-])NCCO` as the compound, how does the fold change read?
Its fold change is 0.871 (inactive) and 0.832 (inactive).

Same assay, conditions: A549 miR-34 inducible, Hoechst nuclei count, 48 h; measured here: relative caspase fold change +Dox/-Dox

Which fold change does the source give for `CN(C)CCCSc1ccccc1NC(=O)/C=C/c1ccccc1` here?
The fold change was 0.895 and 0.508.

Which fold change does the source give for `CC(C)(O)c1ccccc1CC[C@@H](SCC1(CC(=O)O)CC1)c1cccc(/C=C/c2ccc3ccc(Cl)cc3n2)c1` here?
The fold change was 1.4.

With `CN1CCN(C2=Nc3cc(F)ccc3Cc3ccccc32)CC1` as the compound, how does the fold change read?
Its fold change is 1.3 and 0.98.

For `CC(=O)Nc1ccc(OCC(O)CNC(C)C)cc1` (centres undefined), which fold change is on record?
The fold change was 1.35 and 1.11.

With `O=C(O)P(=O)(O)O` as the compound, how does the fold change read?
Its fold change is 0.852 and 3.28.

Which fold change does the source give for `CC(Oc1c(Cl)cccc1Cl)C1=NCCN1` (centres undefined) here?
Its fold change is 0.839 and 1.76 and 1.47.

Which fold change does the source give for `CCCCNc1c(C(=O)OCC)c(C)nc2c1cnn2CC` here?
The fold change was 1.73 and 0.694 and 0.876.

For `COc1cc(N)c(Cl)cc1C(=O)NC1CCN(Cc2ccccc2)CC1`, which fold change is on record?
The fold change was 0.965.

Which fold change does the source give for `C[C@]12CCC(=O)C=C1C=C[C@@H]1[C@@H]2CC[C@@]2(C)[C@H]1CC[C@@]21CCC(=O)O1` here?
The fold change was 1.19.

For `C/C=C/c1ccc(OC)cc1`, which fold change is on record?
The fold change was 3 and 1.61.

Which fold change does the source give for `CCOC(=O)OC(C)OC1=C(C(=O)Nc2ccccn2)N(C)S(=O)(=O)c2ccccc21` (centres undefined) here?
The fold change was 1.05 and 0.416 and 1.29.

With `COc1ccc(C(=O)NCc2ccc(OCCN(C)C)cc2)cc1OC` as the compound, how does the fold change read?
Its fold change is 0.68 and 1.38 and 1.73.

For `C[C@H]1COc2c(C3(N)CC3)c(F)cc3c(=O)c(C(=O)O)cn1c23`, which fold change is on record?
The fold change was 0.784 and 0.738.

With `CC(=O)Nc1ccc(CC(=O)O)cc1` as the compound, how does the fold change read?
The fold change was 1.68.

With `O=C(O)CCC(=O)c1ccc(-c2ccccc2)cc1` as the compound, how does the fold change read?
The fold change was 0.334 and 2.8 and 1.54.

With `CCN1CC(CCN2CCOCC2)C(c2ccccc2)(c2ccccc2)C1=O` (centres undefined) as the compound, how does the fold change read?
Its fold change is 1.42 and 1.3.

Which fold change does the source give for `Cn1c(=O)c2c(ncn2CCO)n(C)c1=O` here?
The fold change was 1.24.

Which fold change does the source give for `CN1CCCCC1CCN1c2ccccc2Sc2ccc(S(C)=O)cc21` (centres undefined) here?
The fold change was 1.32 and 2.22 and 1.93.

For `Nc1nc2c(ncn2CCC(CO)CO)c(=O)[nH]1`, which fold change is on record?
Its fold change is 1.67 and 0.466 and 0.841.

For `CC(C)(C(=O)c1cccnc1)c1cccnc1`, which fold change is on record?
Its fold change is 1.43 and 1.26 and 2.87.

For `CCN(CC)C(=O)N1CCN(C)CC1`, which fold change is on record?
The fold change was 1.19 and 0.187 and 0.88.

With `NC(=NCCCCCCN=C(N)/N=C(\N)Nc1ccc(Cl)cc1)/N=C(\N)Nc1ccc(Cl)cc1` as the compound, how does the fold change read?
Its fold change is 1.13 and 3.13.

Which fold change does the source give for `COC(=O)CCc1ccc(OCC(O)CNC(C)C)cc1` (centres undefined) here?
Its fold change is 0.838 and 0.901 and 1.51.

Which fold change does the source give for `CN(C)/N=N/c1nc[nH]c1C(N)=O` here?
The fold change was 1.29 and 2.08.

For `CN1CCN(c2c(F)cc3c(=O)c(C(=O)O)cn4c3c2SCC4)CC1`, which fold change is on record?
The fold change was 0.702 and 1.33 and 0.919.

With `COc1cc(C(=O)NCc2ccc(OCCN(C)C)cc2)cc(OC)c1OC` as the compound, how does the fold change read?
Its fold change is 0.8 and 0.443 and 2.44.

With `Oc1c(Cl)cc(Cl)c(Cl)c1Cc1c(O)c(Cl)cc(Cl)c1Cl` as the compound, how does the fold change read?
The fold change was 2.17 and 2.72.

For `CC1CCc2cc(F)cc3c(=O)c(C(=O)O)cn1c23` (centres undefined), which fold change is on record?
Its fold change is 1.2 and 1.04 and 2.46.

For `CC(C)NCC(O)c1ccc2ccccc2c1` (centres undefined), which fold change is on record?
Its fold change is 0.594 and 1.29 and 1.16.

For `O=C1c2ccccc2C(=O)c2c1ccc(O)c2O`, which fold change is on record?
Its fold change is 1.48.

Which fold change does the source give for `CC(C(=O)O)c1ccc(C(=O)c2cccs2)cc1` (centres undefined) here?
The fold change was 1.16 and 0.84 and 2.46.

For `CC1(C)O[C@@H]2C[C@H]3[C@@H]4CCC5=CC(=O)CC[C@]5(C)[C@@]4(F)[C@@H](O)C[C@]3(C)[C@]2(C(=O)CCl)O1`, which fold change is on record?
Its fold change is 1.34.

Which fold change does the source give for `CCN1CCN(c2cc3c(cc2F)c(=O)c(C(=O)O)cn3C2CC2)CC1` here?
The fold change was 1.31 and 5.17 and 1.41.

With `CCCCCCCCCCCCCCCCOP(=O)([O-])OCC[N+](C)(C)C` as the compound, how does the fold change read?
The fold change was 0.961 and 1.28.

With `CN1C(C)(C)CCCC1(C)C` as the compound, how does the fold change read?
The fold change was 1.

With `CO[C@]12C[C@@H](COC(=O)c3cncc(Br)c3)CN(C)[C@@H]1Cc1cn(C)c3cccc2c13` as the compound, how does the fold change read?
Its fold change is 1.4 and 2.61 and 0.782.

With `C[n+]1ccccc1/C=N/O` as the compound, how does the fold change read?
The fold change was 1.53 and 0.982.

With `CN(C/C=C/C#CC(C)(C)C)Cc1cccc2ccccc12` as the compound, how does the fold change read?
The fold change was 4.07 and 1.16.

With `O=C(Cn1ccnc1[N+](=O)[O-])NCCO` as the compound, how does the fold change read?
Its fold change is 1.39 and 4.67.
